# Reference: PubChem BioAssay (NCATS)
# Inconclusive results are not listed. Where a call stands in place of a potency, no number is given. A number with no mark means an inactive call. The source made the active and inactive calls. Calls follow the shape of the dose curve; as a rule, active = well fitted curve in the direction sought with a large enough effect; inconclusive = small, poorly fitted or top-dose-only effect, or another doubt; inactive = no such curve, though single readings can be large; an effect the other way counts as inactive or inconclusive. Where a SMILES comes first, the peptide text is derived from it. The star is where a group is joined. Cbz = O=C(OCc1ccccc1)*; CH2Cl = ClC*
# Legend:
# [1] = system: HaCat; test: Cytotoxic Profiling of Annotated Libraries Using Quantitative High-Throughput Screening (AID 1296008); settings: Five cell lines viability, CellTiter-Glo ATP luminescence, 48-72 h; max response: hits give low values; also: nearly all actives have a fitted effect of over 60% in size; also: potency is read from the fitted curve at half-maximal effect
# How it was run: (§1)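 Cells exposed to compounds for 48 or 72 hr at 37 degrees Celsius. Viability read as ATP-coupled luminescence with CellTiter-Glo after 10 min at room temperature.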
# [2] = system: KB-3-1; test: as above; settings: Five cell lines viability, CellTiter-Glo ATP luminescence, 48-72 h; max response: hits give low values
# How it was run: as §1
# [3] = system: NIH3T3; test: as above; settings: Five cell lines viability, CellTiter-Glo ATP luminescence, 48-72 h; max response: hits give low values
# How it was run: as §1
# [4] = system: HACAT; test: qHTS assay to identify novel small-molecules to repurpose for Merkel cell carcinoma treatment (AID 1296009); settings: MCC and control cell lines, CellTiter-Glo viability, 72 h; at 44.8 µM (top of the series) unless noted; also: nearly all actives have a fitted effect of over 60% in size
# How it was run: (§2)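 CellTiter-Glo luminescence after 72 hr compound exposure at 37 degree celsius gave cell viability. Libraries NPC and MIPE were run as 8- and 11-point dose responses; RLUs normalized to DMSO (negative) and no-cell (cytotoxicity) controls.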
# [5] = system: C33A; test: Primary qHTS to identify gynecologic anti-cancer compounds using libraries of approved drugs and bioactive compounds (AID 1345084); settings: Gynecologic cancer cell panel viability, ATPlite luminescence, 48 h; series mostly up to 57.5 µM; also: nearly all actives have a fitted effect of over 55% in size; also: potency is read from the fitted curve at half-maximal effect
# How it was run: (§3)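 Five-concentration response, 48 h; readout is ATP-driven luciferase luminescence.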
# [6] = system: CAOV3; test: as above; settings: Gynecologic cancer cell panel viability, ATPlite luminescence, 48 h; series mostly up to 57.5 µM
# How it was run: as §3
# [7] = system: CASKI; test: as above; settings: Gynecologic cancer cell panel viability, ATPlite luminescence, 48 h; series mostly up to 57.5 µM
# How it was run: as §3
# [8] = system: Es-2; test: as above; settings: Gynecologic cancer cell panel viability, ATPlite luminescence, 48 h; series mostly up to 57.5 µM
# How it was run: as §3
# [9] = system: HeLa; test: as above; settings: Gynecologic cancer cell panel viability, ATPlite luminescence, 48 h; series mostly up to 57.5 µM
# How it was run: as §3
# [10] = system: Hek293T; test: as above; settings: Gynecologic cancer cell panel viability, ATPlite luminescence, 48 h, control line for the selectivity index; series mostly up to 57.5 µM
# How it was run: as §3
# [11] = system: JEG-3; test: as above; settings: Gynecologic cancer cell panel viability, ATPlite luminescence, 48 h; series mostly up to 57.5 µM
# How it was run: as §3
# [12] = system: OV90; test: as above; settings: Gynecologic cancer cell panel viability, ATPlite luminescence, 48 h; series mostly up to 57.5 µM
# How it was run: as §3
# [13] = system: PA-1; test: as above; settings: Gynecologic cancer cell panel viability, ATPlite luminescence, 48 h; series mostly up to 57.5 µM
# How it was run: as §3
# [14] = system: SKOV3; test: as above; settings: Gynecologic cancer cell panel viability, ATPlite luminescence, 48 h; series mostly up to 57.5 µM
# How it was run: as §3
# [15] = system: HEK293; test: Cytotoxic Profiling of Annotated Libraries Using Quantitative High-Throughput Screening (AID 1296008); settings: Five cell lines viability, CellTiter-Glo ATP luminescence, 48-72 h; max response: hits give low values; also: nearly all actives have a fitted effect of over 60% in size; also: potency is read from the fitted curve at half-maximal effect
# How it was run: as §1
# [16] = system: NIH3T3; test: qHTS assay to identify novel small-molecules to repurpose for Merkel cell carcinoma treatment (AID 1296009); settings: MCC and control cell lines, CellTiter-Glo viability, 72 h; series mostly up to 44.8 µM; also: nearly all actives have a fitted effect of over 60% in size
# How it was run: as §2
smiles,measurement,setting,value
COc1ccc(-n2c(SCCCN3C(=O)c4cccc5cccc(c45)C3=O)nnc2-c2ccncc2)cc1,outcome,[1],inactive
same,max response,[2],-1.97%
same,max response,[3],-2.58%
same,outcome,[4],inactive
same,Potency,[5],inactive
same,Potency,[6],inactive
same,Potency,[7],inactive
same,Potency,[8],inactive
same,Potency,[9],inactive
same,Potency,[10],inactive
same,Potency,[11],inactive
same,Potency,[12],inactive
same,Potency,[13],inactive
same,Potency,[14],inactive
COc1cc2c(NC3CCN(C(C)C)CC3)nc(N3CCC(F)(F)CC3)nc2cc1OCCCN1CCCC1,Potency,[15],8.2 µM (active)
same,Potency,[6],8.91 µM (active)
same,Potency,[7],31.6 µM (active)
same,Potency,[11],22.4 µM (active)
same,Potency,[12],11.2 µM (active)
same,Potency,[13],22.4 µM (active)
Cc1ccc(NC(=O)C(C)C)cc1C1CCN(Cc2ccc(Oc3ccc(F)c(F)c3)cc2)CC1,Potency,[15],13 µM (active)
same,Potency,[7],inactive
same,Potency,[9],inactive
same,Potency,[11],inactive
CC1(C)CC[C@]23CO[C@@]4(CCC5[C@@]6(C)CC[C@H](O[C@@H]7OC[C@H](O[C@@H]8O[C@H](CO)[C@@H](O)[C@H](O)[C@H]8O[C@@H]8OC[C@@H](O)[C@H](O)[C@H]8O)[C@H](O)[C@H]7O[C@@H]7O[C@H](CO)[C@@H](O)[C@H](O)[C@H]7O)[C@@](C)(CO)C6CC[C@@]5(C)[C@]4(C)C[C@H]2O)[C@@H]3C1 (stereo partly drawn),Potency,[15],3.48 µM (active)
same,"activity change, negative = cytotoxicity",[9],-0.159% [at 11.6 µM]
same,"activity change, negative = cytotoxicity",[13],-25.5% [at 11.6 µM]
C[C@H]1[C@H](/C=C/c2ccc(-c3ccccc3C#N)cn2)[C@@H]2[C@@H](C)OC(=O)[C@@H]2C[C@@H]1C,Potency,[15],13 µM (active)
same,Potency,[6],inactive
same,Potency,[12],inactive
CC(CCC1(O)OC2CC3C4CC=C5C[C@@H](O[C@@H]6O[C@H](CO)[C@@H](O[C@@H]7O[C@@H](C)[C@H](O)[C@@H](O)[C@H]7O)[C@H](O)[C@H]6O[C@@H]6O[C@@H](C)[C@H](O)[C@@H](O)[C@H]6O)CC[C@]5(C)C4CC[C@]3(C)[C@@]2(O)[C@@H]1C)CO[C@@H]1O[C@H](CO)[C@@H](O)[C@H](O)[C@H]1O (stereo partly drawn),outcome,[1],inactive
same,outcome,[2],inactive
same,max response,[3],4.51%
same,outcome,[4],inactive [at 9.27 µM]
same,"activity change, negative = cytotoxicity",[5],-5.46% [at 11.6 µM]
same,Potency,[6],1 µM (active)
same,"activity change, negative = cytotoxicity",[7],14.6% [at 11.6 µM]
same,"activity change, negative = cytotoxicity",[8],10.8% [at 11.6 µM]
same,"activity change, negative = cytotoxicity",[9],4.9% [at 11.6 µM]
same,"activity change, negative = cytotoxicity",[10],7.85% [at 11.6 µM]
same,"activity change, negative = cytotoxicity",[11],5.47% [at 11.6 µM]
same,"activity change, negative = cytotoxicity",[12],3.45% [at 11.6 µM]
same,"activity change, negative = cytotoxicity",[13],19.4% [at 11.6 µM]
same,"activity change, negative = cytotoxicity",[14],2.43% [at 11.6 µM]
Cc1c[nH]c2ncnc(N3CCC(CN)(C(=O)Nc4cccc(OC(=O)N(C)C)c4)CC3)c12,Potency,[15],3.66 µM (active)
same,Potency,[6],inactive
same,Potency,[7],inactive
same,Potency,[8],inactive
same,Potency,[9],inactive
same,Potency,[11],inactive
same,Potency,[12],11.2 µM (active)
same,Potency,[13],inactive
same,Potency,[14],22.4 µM (active)
C=C1C(=O)OC2C(OC(=O)C=C(C)C)C(C)=C3C(=O)C=C(C)C3C(O)C12 (stereo not drawn),Potency,[15],6.4 µM (active)
same,Potency,[6],11.2 µM (active)
same,Potency,[7],inactive
same,Potency,[9],inactive
same,Potency,[14],12.6 µM (active)
COc1ccc(CNc2nc(N(CCO)CCO)nc3c2ncn3C(C)C)cc1,Potency,[15],4.61 µM (active)
same,Potency,[6],inactive
same,Potency,[8],22.4 µM (active)
C=C1C(=O)OC2/C=C(\COC(C)=O)CC/C=C(\C=O)CC(OC(=O)C(C)CC)C12 (stereo not drawn),Potency,[15],3.55 µM (active)
same,Potency,[7],inactive
same,Potency,[9],inactive
same,Potency,[12],inactive
same,Potency,[13],11.2 µM (active)
CCN1CCN(Cc2ccc(NC(=O)c3ccc(C)c(Oc4ncnc5[nH]c(C)cc45)c3)cc2C(F)(F)F)CC1,Potency,[15],13 µM (active)
same,Potency,[13],31.6 µM (active)
C=C1C(=O)O[C@H]2C[C@@H](C)[C@@H]3CCC(=O)[C@@]3(C)C[C@H]12,Potency,[15],6.51 µM (active)
same,Potency,[7],7.94 µM (active)
same,Potency,[9],inactive
same,Potency,[10],25.1 µM (active)
same,Potency,[11],15.8 µM (active)
same,Potency,[12],22.4 µM (active)
CC(C)C[C@H](NC(=O)CNC(=O)OCc1ccccc1)C(=O)N[C@@H](Cc1ccccc1)C(=O)CCl (Cbz-Gly-Leu-Phe-CH2Cl),Potency,[15],9.2 µM (active)
same,Potency,[7],inactive
same,Potency,[9],inactive
same,Potency,[12],inactive
C/C1=C\CCC2=CC(OC2=O)C(C)(C)/C=C/C1=O (stereo not drawn),Potency,[15],6.51 µM (active)
same,Potency,[9],inactive
same,Potency,[13],31.6 µM (active)
O=C(Nc1ncc([N+](=O)[O-])s1)c1ccccc1O,outcome,[1],inactive
same,Potency,[2],8.2 µM (active)
same,outcome,[3],inactive
same,outcome,[4],inactive
same,Potency,[16],inactive
same,Potency,[5],inactive
same,Potency,[6],inactive
same,Potency,[7],inactive
same,Potency,[9],inactive
same,Potency,[10],inactive
same,Potency,[11],inactive
same,Potency,[12],inactive
same,Potency,[13],inactive
same,Potency,[14],inactive
O=C(Nc1cnc(Cl)nc1)c1ccc(F)c(F)c1,outcome,[1],inactive
same,max response,[2],3.36%
same,max response,[3],1.41%
same,outcome,[4],inactive
same,Potency,[5],inactive
same,Potency,[6],inactive
same,Potency,[7],inactive
same,Potency,[8],inactive
same,Potency,[9],inactive
same,Potency,[10],inactive
same,Potency,[11],inactive
same,Potency,[12],inactive
same,Potency,[13],inactive
same,Potency,[14],inactive
C=CS(=O)(=O)NC1CCN(C(=O)CNc2cc(I)c(Cl)cc2OC)CC1,Potency,[15],8.2 µM (active)
same,Potency,[11],inactive
same,Potency,[13],10 µM (active)
same,Potency,[14],inactive
Cc1nc(C#Cc2ccnc(Cl)c2)c(C)n1-c1ccc(OC(F)(F)F)cc1,outcome,[1],inactive
same,max response,[2],-15.3%
same,max response,[3],-27.8%
same,outcome,[4],inactive
same,Potency,[5],inactive
same,Potency,[6],inactive
same,Potency,[7],inactive
same,Potency,[8],inactive
same,Potency,[9],inactive
same,Potency,[10],inactive
same,Potency,[11],inactive
same,Potency,[12],inactive
same,Potency,[13],inactive
same,Potency,[14],inactive
CC1CCCC(O)CC(=O)c2c(O)cc(O)cc2CC(=O)O1 (stereo not drawn),Potency,[15],8.05 µM (active)
same,Potency,[6],inactive
same,Potency,[11],inactive
same,Potency,[12],inactive
Cc1cc(N2CCN(C(=O)Oc3ccc(-c4ccccc4)cn3)CC2)c2ccccc2n1,Potency,[15],8.2 µM (active)
same,Potency,[6],inactive
same,Potency,[9],inactive
C=CCc1ccc(OC(C)Cc2ccc(OC)c(OC)c2)c(OC)c1 (stereo not drawn),outcome,[1],inactive
same,max response,[2],-25.6%
same,max response,[3],-6.99%
same,outcome,[4],inactive
same,Potency,[5],inactive
same,Potency,[6],inactive
same,Potency,[7],inactive
same,Potency,[8],inactive
same,Potency,[9],inactive
same,Potency,[10],inactive
same,Potency,[11],inactive
same,Potency,[12],inactive
same,Potency,[13],inactive
same,Potency,[14],inactive
